{
  "source": "PubChem BioAssay (Tox21)",
  "note": "“And” between values parts separate entries of the source, which are not always exact repeats. Equal values may be shown once. Records with an inconclusive call do not appear. A call without a number means that no potency is given here. Where a structure was tested more than once in an assay, its records may differ in their call. The source made the active and inactive calls. The call rests on the fitted dose curve; in most records, active means well fitted activation curve with a large enough effect in the repeat runs; inconclusive means weak or mixed curves; inactive means flat fitted curve, though single readings scatter. Potency means the concentration at half of the fitted maximal effect.",
  "data": [
    {"assay": "A CellTox Green Cytotoxicity Assay to monitor cytotoxicity in HepG2 cells - 32 hour (AID 1224883); further: nearly all actives have a fitted effect of over 50% in size", "settings": "CellTox Green fluorescence; series mostly up to 76.8 µM; cytotoxicity increase: at the top concentration", "from_the_text": "National Center for Advancing Translational Sciences [NCATS]\nNIH Chemical Genomics Center [NCGC]\nU.S. Environmental Protection Agency [EPA]\nNational Institutes of Environmental Health Sciences [NIEHS]\nNational Toxicology Program [NTP]\nCell-based models are critical for drug discovery. Determining the natural cytotoxic effects resulting from test compounds is an essential research activity. A CellTox Green Cytotoxicity Assay to monitor cytotoxicity in real time of continues cell culture during 40 hours of the compound treatment was used to screen Tox21 10K library compounds in HepG2 cells. CellTox Green Cytotoxicity Assay is a nonlytic, homogeneous, biofluorescent method to measure cytotoxicity in cell culture after experimental manipulation. The assay system uses a proprietary asymmetric cyanine dye that is excluded from viable cells but preferentially stains the dead cell's DNA. […] Viable cells produce no appreciable increases in fluorescence. Therefore, the fluorescence signal produced by the binding interaction with dead cell DNA is proportional to cytotoxicity.\nThe mixture of HepG2 cell suspension and reagents were dispensed at 600cells/6 ul/well in 1536-well tissue culture treated black solid bottom plates using a Multidrop dispenser. After the assay plates were incubated at a 37 C/5% CO2 incubator for 5 hours, 23 nL of compounds dissolved in DMSO, positive and negative controls was transferred to the assay plate by a pintool work station. The plates were incubated at 37 C for 40 hours. The fluorescence intensity were measured at 0h, 8h, 16h, 24h, 32h and 40h time points using ViewLux plate reader during compound treatment.", "values": [
      {"smiles": "CN(C)C(=S)SC(=S)N(C)C", "Potency": "2.52 µM (active) and 1.95 µM (active) and 2.68 µM (active)"},
      {"smiles": "CC(=O)C(=O)O", "Potency": "inactive"},
      {"smiles": "Nc1c2c(nc3ccccc13)CCCC2", "Potency": "inactive"},
      {"smiles": "O=C(Nc1ncc([N+](=O)[O-])s1)c1cccs1", "cytotoxicity increase": "-6.48% [at 35.3 µM] (inactive)"},
      {"smiles": "CCCCC1(COC(=O)CCC(=O)O)C(=O)N(c2ccccc2)N(c2ccccc2)C1=O", "Potency": "inactive"},
      {"smiles": "O=C1NC(=O)C(c2ccccc2)(c2ccccc2)N1", "Potency": "inactive and 21.3 µM (active)"},
      {"smiles": "CN1[C@@H]2CC(OC(=O)[C@H](CO)c3ccccc3)C[C@H]1[C@@H]1O[C@@H]12", "note": "(stereo not given in full)", "Potency": "inactive"},
      {"smiles": "CCCCC(CC)C(=O)O", "note": "(stereo not given)", "Potency": "inactive"},
      {"smiles": "CCCCCCc1ccc(O)cc1O", "Potency": "49.1 µM (active) and 38.9 µM (active) and 21.3 µM (active)"},
      {"smiles": "CCCC[P+](CCCC)(CCCC)CCCC", "Potency": "inactive"},
      {"smiles": "C=C1CC[C@H](O)C/C1=C\\C=C1/CCC[C@]2(C)[C@@H]([C@H](C)CCCC(C)C)CC[C@@H]12", "cytotoxicity increase": "2.83% (inactive)"},
      {"smiles": "CCN(CC)C(=O)c1cccc(C)c1", "Potency": "inactive"},
      {"smiles": "C=CCc1ccc(O)c(OC)c1", "Potency": "inactive"},
      {"smiles": "CN(C)CCOC(C)(c1ccccc1)c1ccccn1", "note": "(stereo not given)", "Potency": "inactive"},
      {"smiles": "F[B-](F)(F)F", "Potency": "inactive"},
      {"smiles": "CN(N=O)C(=O)N[C@@H]1[C@@H](O)[C@H](O)[C@@H](CO)O[C@@H]1O", "Potency": "inactive"},
      {"smiles": "O=c1[nH]cnc2c1ncn2[C@H]1CC[C@@H](CO)O1", "Potency": "inactive"},
      {"smiles": "CCCCCCCCCCCC[N+](C)(C)Cc1ccccc1", "Potency": "17 µM (active) and 23.8 µM (active) and 10.7 µM (active)"},
      {"smiles": "CN1CCc2cccc3c2[C@H]1Cc1ccc(O)c(O)c1-3", "Potency": "inactive"},
      {"smiles": "CCOC(N)=O", "Potency": "inactive"},
      {"smiles": "NC1CCCCC1", "Potency": "inactive"},
      {"smiles": "NS(=O)(=O)O", "Potency": "inactive"},
      {"smiles": "CCCc1cc(=O)[nH]c(=S)[nH]1", "Potency": "inactive"},
      {"smiles": "Oc1ccccc1", "Potency": "inactive"},
      {"smiles": "CS(=O)(=O)OCCCCOS(C)(=O)=O", "Potency": "inactive"},
      {"smiles": "O=CC(=O)c1ccccc1", "cytotoxicity increase": "-1.8% (inactive)"},
      {"smiles": "Cn1c(=O)c2c(ncn2C)n(C)c1=O", "Potency": "inactive"},
      {"smiles": "CCc1nc(N)nc(N)c1-c1ccc(Cl)cc1", "Potency": "inactive"},
      {"smiles": "Nc1ccc(S(N)(=O)=O)cc1", "Potency": "inactive"},
      {"smiles": "O=C1c2c(O)cccc2Cc2cccc(O)c21", "Potency": "inactive"},
      {"smiles": "C1CCC(C(CC2CCCCN2)C2CCCCC2)CC1", "note": "(stereo not given)", "Potency": "5.35 µM (active)"},
      {"smiles": "CC1(C)S[C@@H]2[C@H](NC(=O)[C@H](N)c3ccccc3)C(=O)N2[C@H]1C(=O)O", "Potency": "inactive"},
      {"smiles": "Nc1ccc2c(c1)CN1C(=O)c3ccccc3C1=N2", "Potency": "10.4 µM (active)"},
      {"smiles": "Nc1ccc(O)c([N+](=O)[O-])c1", "cytotoxicity increase": "-10.1% (inactive)"},
      {"smiles": "NC(=O)n1c(O)c(C(=O)c2cccs2)c2cc(Cl)ccc21", "cytotoxicity increase": "4.44% [at 35.3 µM] (inactive)"},
      {"smiles": "CC(C)c1c(C(=O)Nc2ccccc2)c(-c2ccccc2)c(-c2ccc(F)cc2)n1CC[C@@H](O)C[C@@H](O)CC(=O)O", "Potency": "2.98 µM (active) and 10.2 µM (active) and 6.01 µM (active)"},
      {"smiles": "COc1ccc2c(c1)c(CC(=O)O)c(C)n2C(=O)c1ccc(Cl)cc1", "Potency": "inactive"},
      {"smiles": "CC(O)(P(=O)(O)O)P(=O)(O)O", "Potency": "inactive"},
      {"smiles": "Cc1ncc([N+](=O)[O-])n1CCO", "Potency": "inactive"},
      {"smiles": "CC(C)NCC(O)c1ccc(O)c(O)c1", "note": "(stereo not given)", "Potency": "inactive"}
    ]}
  ]
}
